# Test results from PubChem BioAssay (NCI).
# This is part of a sample that, as a whole, favours compounds with a hit. Of some 83,000 tested, about 20% had one in any assay.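 Note: values are percent growth. 100 is the growth of untreated cells, values between 100 and 0 indicate rising inhibition; between -100 and 0 indicates cell death.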 A number with no mark means an inactive call. Active and inactive are the calls of the source. How the source made its calls: active means growth percent below 10; inactive means the rest.
# Tests used:
# Assay in all cases: NCI-60 one-dose screen, 48 h (100 = growth as untreated, 0 = no growth, -100 = all killed)
# [1] = system: HCT-15 colon; conditions: 10 µM unless noted
# [2] = system: HT29 colon; conditions: 10 µM unless noted
# [3] = system: SNB-75 CNS; conditions: 10 µM unless noted
# [4] = system: SNB-19 CNS; conditions: 10 µM unless noted
# [5] = system: U251 CNS; conditions: 10 µM unless noted
# [6] = system: PC-3 prostate; conditions: 10 µM unless noted
# [7] = system: SK-MEL-5 melanoma; conditions: 10 µM unless noted
# [8] = system: UACC-62 melanoma; conditions: 10 µM unless noted
# [9] = system: LOX IMVI melanoma; conditions: 10 µM unless noted
# [10] = system: SK-MEL-28 melanoma; conditions: 10 µM unless noted
# [11] = system: SK-MEL-2 melanoma; conditions: 10 µM
# [12] = system: EKVX NSCLC; conditions: 10 µM unless noted
# [13] = system: SN12C renal; conditions: 10 µM unless noted
# [14] = system: UO-31 renal; conditions: 10 µM unless noted
# [15] = system: TK-10 renal; conditions: 10 µM unless noted
# [16] = system: ACHN renal; conditions: 10 µM unless noted
# [17] = system: A498 renal; conditions: 10 µM unless noted
# [18] = system: CCRF-CEM leukemia; conditions: 10 µM unless noted
# [19] = system: MOLT-4 leukemia; conditions: 10 µM unless noted
Structure (SMILES),growth [1],growth [2],growth [3],growth [4],growth [5],growth [6],growth [7],growth [8],growth [9],growth [10],growth [11],growth [12],growth [13],growth [14],growth [15],growth [16],growth [17],growth [18],growth [19]
CCN(CC)CCNc1ccc(N=Nc2cnc3ccccc3c2)c2ccccc12,-66.5% (active),-90.3% (active),-56.8% (active),-71.7% (active),-76.9% (active),-83.8% (active),-97.8% (active),-92.5% (active),-81% (active),-92.8% (active),-76.9% (active),-2.28% (active),-88.9% (active),-94.2% (active),-79% (active),-69.6% (active),-91.5% (active),-78.2% (active),-49.7% (active)
CC(C)C1CCC(C)C(C2(C#N)C(N)=NC(N)=C2C#N)C1=O (configuration not stated),101%,96.2%,84%,101%,99.7%,86%,101%,102%,92.5%,107%,109%,94.4%,100%,80.2%,115%,107%,105%,–,96.1%
C=CC[n+]1c(/C=C/C=C2\N(C)c3ccccc3C2(C)C)sc2ccc(OC)cc21,12.8%,9.18% (active),20%,28.2%,15.9%,17.6%,-90.7% (active),19.5%,15.9%,37.5%,-13.4% (active),10.9%,11.7%,13.7%,32.8%,10.8%,17.7%,21.5%,10.2%
Clc1ccc2c(NCCNc3nc(N4CCCC4)nc4ccccc34)ccnc2c1,-34.5% (active),-27.2% (active),12.5%,25.1%,-44% (active),21.9%,-97.1% (active),-56.6% (active),-85.7% (active),-54.2% (active),-42.9% (active),24.4%,3.63% (active),-72.3% (active),-47.3% (active),-83% (active),-5.18% (active),5.08% (active),-5.18% (active)
CCOC(=O)Sc1ncnc2nc[nH]c12,82.5%,59.6%,62%,91.1%,91.7%,88%,74.1%,16%,7.98% (active),100%,27.9%,97.9%,82.4%,41%,23.2%,70%,84%,13.5%,4.03% (active)
COc1cc(-c2nc(C(=O)NCC(=O)O)nn2-c2ccc(Cl)cc2)cc(OC)c1OC,102%,106%,115%,109%,96.6%,94.3%,98.3%,104%,84.9%,104%,120%,91.7%,101%,90.5%,117%,112%,107%,84.2%,100%
CCc1ccc(C2=C(O)C(=O)C(c3ccc(CC)cc3)=C(O)C2=O)cc1,6.42% (active),0.54% (active),-16.9% (active),8.83% (active),1.63% (active),6.64% (active),-58.7% (active),-44.1% (active),4.72% (active),-19.2% (active),-44.4% (active),-15% (active),-6.25% (active),0.57% (active),5.31% (active),-9.41% (active),-31% (active),–,-6.88% (active)
CCCc1cc2cc(-n3nc(C)c4c3CC(C)(C)CC4=O)cc(NC3CCC(O)CC3)c2c(=O)[nH]1 (configuration not stated),23.6%,8.7% (active),49.4%,40%,25.6%,33%,15.8%,14.1%,-18.4% (active),36.4%,41.6%,47.7%,41.4%,29.7%,40.8%,28.8%,64%,–,14.7%
COc1cc(NCCN(CC(C)C)CC(C)C)c2ncc(C)cc2c1,34.2%,86.1%,95.3%,85.3%,67.9%,47.8%,23.6%,53%,15.5%,79.7%,74.8%,74.9%,74.7%,64%,139%,77.7%,113%,86.4%,54.9%
CCCC(=O)OCC1OC(n2cnc3c(=S)nc[nH]c32)C(OC(=O)CCC)C1OC(=O)CCC (configuration not stated),56.4%,35.9%,52.9%,74.4%,87.6%,59.7%,38.6%,13.7%,11.7%,98.2%,12.5%,69.3%,49.9%,32.6%,6.59% (active),41.5%,–,24.6%,18.6%
c1cc[n+](Cc2c3ccccc3cc3c2ccc2ccccc23)cc1,91.5%,25.6%,29.6%,6.26% (active),6.64% (active),42%,-60.1% (active),11.2%,48.8%,-2.27% (active),25%,58.3%,0.929% (active),81.9%,78.1%,103%,80.2%,55.5%,25.6%
C[C@@H](C[C@H](CCO)c1cc(C(F)(F)F)cc(C(F)(F)F)c1)c1ccc2ccccc2c1,76.7%,71.2%,88.5%,107%,91.5%,83%,105%,90.4%,87.3%,86.7%,82.2%,81.3%,96.4%,79%,95%,98.7%,120%,84.2%,71%
O=c1nc2c(-c3nc4ccccc4s3)n[nH]n2c2sc3c(c12)CCCC3,64%,111%,104%,101%,86.5%,79.6%,101%,92.7%,96.9%,114%,112%,92%,97.1%,75.4%,147%,105%,–,79.8%,98.6%
